Tg IFNy HTS = inhibitors of Toxoplasma gondii growth with IFN-gamma; 69,000 tested, 3.8% active; Toxoplasma gondii growth in IFN-gamma-treated host cells; stronger effect = lower value; AID 1259416; activity change, negative = inhibition, % (test concentration not listed); in the data active = activity change below about -70%, passing the limit was not always enough;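 note: host cells are HeLa cells infected with Toxoplasma gondii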
Active calls of the source: *. This is one part of a sample in which hits are shown more often than they occur.

Screening CN(C)CCN1CCOCC2(CCCN(C(=O)c3nn(C)c4ccccc34)C2)C1 (centres undefined) returned Tg IFNy HTS -53.2.
Screening O=S(=O)(Nc1ccccc1N1CCOCC1)c1cc(Cl)sc1Cl returned Tg IFNy HTS -84.6*.
Screening COc1cccc(F)c1-c1ccc2cc[nH]c(=O)c2c1 returned Tg IFNy HTS 17.5.
For CN1CCN(c2ccc(NC(=O)Nc3ccc(C(F)(F)F)cc3)cc2)CC1 the results were Tg IFNy HTS 1.0.
O=C(c1ccccc1C1CCNC1)N1CCOC2(CCCC2)C1 (centres undefined) was read as Tg IFNy HTS 3.2.
Screening Nc1ccc(-c2ccc(C3CCCN3C(=O)COCCN3CCCC3=O)nc2)cn1 (centres undefined) returned Tg IFNy HTS 2.8.
CCn1ncc(CN(CCN(C)C)Cc2cccnc2)c1C was read as Tg IFNy HTS 1.1.
For COc1ccc(-c2ccc(-n3cnnc3)nc2C)cn1 the results were Tg IFNy HTS -88.3*.
For Cc1nc2n(c(=O)c1CCN1CCC(c3noc4cc(F)ccc34)CC1)CCCC2O (centres undefined) the results were Tg IFNy HTS 22.8.
`Cc1nc(SCC(=O)NCCc2ccccc2)[nH]c(=O)c1Cc1ccccc1` gave Tg IFNy HTS -20.6.
Screening CCC1OC(=O)[C@H](C)C(=O)[C@H](C)[C@@H](OC2O[C@H](C)C[C@H](N(C)C)[C@H]2O)[C@](C)(OC)C[C@@H](C)C(=O)[C@H](C)[C@H]2N(CCCCn3cnc(-c4cccnc4)c3)C(=O)O[C@@]12C (some centres undefined) returned Tg IFNy HTS 3.8.
CN1CCO[C@H]2CCN(C(=O)c3ccn(C)n3)C[C@H]21 was read as Tg IFNy HTS 121.0.
Screening CCN1c2cc(C)ccc2-n2cccc2C12CCN(C(=O)c1ccc(OC)cc1)CC2 returned Tg IFNy HTS -89.6*.
O=C(NCc1ccc(-n2cccc2)cc1)c1ccc(Br)o1 was read as Tg IFNy HTS -12.4.
`CC(C)CCN1Cc2c(C(=O)Nc3cccc(F)c3)ncn2-c2ccccc2S1(=O)=O` gave Tg IFNy HTS -83.5*.
Screening COc1cccc(-c2ccc3c(c2)O[C@H](CN(C)Cc2cccnc2)[C@@H](C)CN([C@H](C)CO)S3(=O)=O)c1 returned Tg IFNy HTS -97.2*.
For Cc1ccc(-c2nc(CNS(=O)(=O)c3c(C)cc(C)cc3C)c(C)o2)cc1 the results were Tg IFNy HTS -22.9.
`O=C(CSc1nnc(-c2ccccn2)c(-c2ccccn2)n1)c1ccc(Cl)s1` gave Tg IFNy HTS 224.3.
Screening CN1CCN(C)C2(CCN(C(=O)c3csnn3)CC2)C1=O returned Tg IFNy HTS -6.0.
`CCN1c2cc(C)ccc2-n2cccc2C12CCN(C(=O)Nc1cc(C)cc(C)c1)CC2` gave Tg IFNy HTS -28.2.
`Cc1oc(-c2ccc(NC(=O)c3cccs3)cc2)nc1Cn1cccn1` gave Tg IFNy HTS -24.2.
`Cc1ccccc1-c1nc2sc3c(c2c(=O)[nH]1)CCCC3` gave Tg IFNy HTS 172.7.
Screening CC1CCCC(C)N1C(=S)NCCCN1CCOCC1 (centres undefined) returned Tg IFNy HTS -79.6*.
`CCOc1ccc(S(=O)(=O)N2CCC3(CC2)c2cccn2-c2ccc(C)cc2N3CC)cc1` gave Tg IFNy HTS -91.7*.
`COc1ccc(NC2(C(=O)N3CCCn4cncc4C3)CCCC2)cc1` gave Tg IFNy HTS 4.2.
`Cc1cc2nc3ccccc3c(=O)n2c(SCc2ccc(Cl)cc2Cl)n1` gave Tg IFNy HTS 4.3.
CC(c1ccon1)N(C)C(=O)c1cccc2ccnn12 (centres undefined) was read as Tg IFNy HTS 38.1.
CN(C)C(=O)[C@H]1C[C@@H]2CN(S(=O)(=O)c3ccccc3)C[C@H]1O2 was read as Tg IFNy HTS 2.8.
`CCOc1ccc(-c2nc(Cn3ccn4nc(-c5cccs5)cc4c3=O)c(C)o2)cc1OC` gave Tg IFNy HTS -43.7.
Screening O=C1CCCN1[C@@H]1CN(Cc2ccco2)C[C@H]2CCCO[C@H]21 returned Tg IFNy HTS 0.4.
CCc1cccc(NC(=O)Cn2ncc3c(N4CCN(c5ccccn5)CC4)ncnc32)c1 was read as Tg IFNy HTS -62.2.
For CC1CC(N(C(=O)c2ccco2)c2ccccc2)c2ccccc2N1C(=O)c1ccco1 (centres undefined) the results were Tg IFNy HTS 24.3.
Screening Cn1cc(N2C[C@@H]3CN(Cc4ccoc4)C[C@H]3C2=O)cn1 returned Tg IFNy HTS 14.0.
`CN1CCC(N(CCc2ccccc2)C(=O)c2cnc(N3CCCCC3)nc2)CC1` gave Tg IFNy HTS -89.6*.
For COC(=O)c1ccc(S(=O)(=O)NCc2csc3ccc(Cl)cc23)n1C the results were Tg IFNy HTS -56.7.
For Cc1ccc(NC(=O)c2nnn(Cc3nc(-c4cccc(Cl)c4)oc3C)c2C)c(Br)c1 the results were Tg IFNy HTS 133.7.
`CC1=NN(C)C(=O)/C1=N\OC(=O)c1ccc(Cl)cc1` gave Tg IFNy HTS -23.6.
`Cc1cccc(C(=O)NCCc2csc(-c3ccccc3)n2)c1` gave Tg IFNy HTS 152.3.
For O=C(c1ccncc1)N1CCc2c([nH]c3ccccc23)C1c1ccc(Cl)cc1 (centres undefined) the results were Tg IFNy HTS -88.4*.
For CS(=O)(=O)N1CCOCC2(CN(c3ncccn3)CCO2)C1 (centres undefined) the results were Tg IFNy HTS 1.4.
Screening CCC(=O)N1CCc2c([nH]c3ccccc23)C12C(=O)N(C)c1ccc(Br)cc12 (centres undefined) returned Tg IFNy HTS 108.8.
`O=C(Cc1cccnc1)c1cc2ccc(-c3ccc(F)cc3)cn2c1-c1cocn1` gave Tg IFNy HTS 1.6.
CS(=O)(=O)NC[C@@H]1OC[C@@H]2CN(c3ccccn3)CC[C@@H]21 was read as Tg IFNy HTS 10.7.
Screening O=C(CCC1Nc2c3ccccc3nc(=S)n2C1=O)NCc1ccc(F)cc1 (centres undefined) returned Tg IFNy HTS 11.7.
CC(C)(C)c1cc(C(C)(C)C)n(-c2ncc(C(F)(F)F)cc2Cl)n1 was read as Tg IFNy HTS -23.6.
Screening CCOC(=O)C1CCN(C(=O)c2oc3ccc4c(c3c2C)C(=O)CC2(CCCCC2)O4)CC1 returned Tg IFNy HTS 325.2.
Screening Cc1cc(=O)oc2c(O)c(O)ccc12 returned Tg IFNy HTS 7.1.
For COCCO[C@H]1CCN(C(=O)C2CCOCC2)[C@H]1Cc1ccncc1 the results were Tg IFNy HTS -3.8.
For Cn1nc(C(F)(F)F)cc1-c1ccc(NC(=O)Nc2cccc(C(F)(F)F)c2)s1 the results were Tg IFNy HTS -90.2*.
O=C(CCCCCN1C(=O)c2cccc3cccc(c23)C1=O)NO was read as Tg IFNy HTS -84.0*.
For COc1cccc(CC(=O)Nc2ccc(-c3nc(Cn4nc(C)cc4C)c(C)o3)cc2)c1 the results were Tg IFNy HTS -84.8*.
`C=C1CC[C@H](O)C/C1=C/C=C1\CCC[C@]2(C)[C@@H]([C@H](C)CCCC(C)C)CC[C@@H]12` gave Tg IFNy HTS -74.7*.
`COc1cccc(-n2nnc(C(=O)NCCc3cnccn3)c2C)c1` gave Tg IFNy HTS 37.5.
`Nc1cccc(C(=O)O)c1` gave Tg IFNy HTS 2.7.
O=C(Cc1ccccc1)Nc1nccs1 was read as Tg IFNy HTS -3.8.
`COc1ccc(-c2c(C)nn(C)c2N)cc1OC` gave Tg IFNy HTS 64.6.
Cn1c(CCNC(=O)CC2NC(=O)N(C3CCCCC3)C2=O)nc2ccccc21 (centres undefined) was read as Tg IFNy HTS -0.5.
`CN(C)C(CNC(=O)Cc1cccc2cccnc12)c1cccc(Cl)c1` (centres undefined) gave Tg IFNy HTS 5.6.
Cc1nn(Cc2nc(-c3ccccc3)no2)c(C)c1Br was read as Tg IFNy HTS -0.8.
Cc1ccc2c(C)c(C(=O)N3CCCC4(CC3)CNC(=O)O4)oc2c1 (centres undefined) was read as Tg IFNy HTS 0.0.
